In PubChem BioAssay:
A number with no mark means an inactive call. Activity calls are given as the source filed them.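 How the source made its calls, unless noted: active means mean inhibition above 46.68%, the untreated control wells mean plus 3 SD; inactive means the rest.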

Assays:
[1] = molecular target: Nuclear receptor coactivator 3 (Homo sapiens) (UniProt Q9Y6Q9); assay: NCOA3 GAL4-fusion reporter inhibition – cell-based, luminescence, quadruplicate, confirmation (AID 588792;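 active means mean inhibition over 43.08%, the solvent-only control mean plus 3 SD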;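 further: 0% = DMSO treated cells and 100% = gossypol at 36 µM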); conditions: HEK293 GAL4-SRC3 luciferase reporter, at 3.6 µM, hits give high values
Nuclear receptor coactivator 3 (Homo sapiens), sequence (Q9Y6Q9 whole entry, looked up, the tested form may be a part): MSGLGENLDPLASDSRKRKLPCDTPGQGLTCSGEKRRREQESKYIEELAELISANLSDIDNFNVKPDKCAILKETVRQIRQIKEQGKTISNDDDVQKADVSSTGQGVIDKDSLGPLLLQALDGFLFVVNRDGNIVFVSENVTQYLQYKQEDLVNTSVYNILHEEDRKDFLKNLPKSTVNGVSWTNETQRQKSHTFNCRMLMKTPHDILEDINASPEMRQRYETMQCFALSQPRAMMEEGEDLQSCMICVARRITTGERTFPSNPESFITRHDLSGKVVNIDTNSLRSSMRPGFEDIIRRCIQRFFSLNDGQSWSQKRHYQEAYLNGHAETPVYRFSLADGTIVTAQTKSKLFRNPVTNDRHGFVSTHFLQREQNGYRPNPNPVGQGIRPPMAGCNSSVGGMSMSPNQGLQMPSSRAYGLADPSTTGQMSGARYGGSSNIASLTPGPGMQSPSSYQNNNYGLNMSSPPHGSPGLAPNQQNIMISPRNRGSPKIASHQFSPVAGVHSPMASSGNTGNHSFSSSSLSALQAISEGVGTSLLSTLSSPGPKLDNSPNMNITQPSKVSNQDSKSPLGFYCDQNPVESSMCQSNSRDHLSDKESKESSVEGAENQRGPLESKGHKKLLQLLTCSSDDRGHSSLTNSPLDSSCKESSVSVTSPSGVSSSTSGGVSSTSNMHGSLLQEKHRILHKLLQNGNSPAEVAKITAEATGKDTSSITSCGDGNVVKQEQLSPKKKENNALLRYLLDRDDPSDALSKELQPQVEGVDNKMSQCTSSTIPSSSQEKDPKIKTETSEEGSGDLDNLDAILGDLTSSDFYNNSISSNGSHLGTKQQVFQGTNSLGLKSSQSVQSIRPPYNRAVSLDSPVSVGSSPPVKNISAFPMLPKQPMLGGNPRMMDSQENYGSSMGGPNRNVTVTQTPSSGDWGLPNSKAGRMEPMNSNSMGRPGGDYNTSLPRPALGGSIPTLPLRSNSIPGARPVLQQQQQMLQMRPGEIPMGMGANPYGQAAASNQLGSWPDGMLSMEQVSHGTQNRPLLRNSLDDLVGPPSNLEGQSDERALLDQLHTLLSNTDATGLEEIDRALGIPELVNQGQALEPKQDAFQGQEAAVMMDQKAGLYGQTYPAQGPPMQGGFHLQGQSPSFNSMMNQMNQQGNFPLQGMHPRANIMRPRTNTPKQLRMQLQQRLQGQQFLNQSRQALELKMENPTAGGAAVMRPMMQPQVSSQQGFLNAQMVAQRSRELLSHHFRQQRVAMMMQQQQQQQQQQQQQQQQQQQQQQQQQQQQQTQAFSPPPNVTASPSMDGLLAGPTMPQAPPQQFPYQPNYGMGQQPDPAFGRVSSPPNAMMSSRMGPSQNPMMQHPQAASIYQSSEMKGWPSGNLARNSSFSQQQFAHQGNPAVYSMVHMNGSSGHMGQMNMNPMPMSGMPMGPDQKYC

[2] = system: transactivating tegument protein VP16 (Human herpesvirus 1), Gal4-VP16 luciferase reporter; assay: repression of VP16-driven luciferase reporter – cell-based, luminescence, high throughput, counter-screen for SRC3 inhibitor project (AID 588794; in the data active means inhibition above about 30%); conditions: mammalian cells, at 3.6 µM, hits give high values
[3] = molecular target: Nuclear receptor coactivator 1 (Homo sapiens) (UniProt Q15788); assay: NCOA1 GAL4-fusion reporter inhibition – cell-based, luminescence, quadruplicate, confirmation (AID 588820); conditions: HEK293 GAL4-SRC1 luciferase reporter, at 3.6 µM, hits give high values;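 further: 0% = DMSO wells and 100% = gossypol 36 µM treated wells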
Nuclear receptor coactivator 1 (Homo sapiens), sequence (Q15788 whole entry, looked up, the tested form may be a part): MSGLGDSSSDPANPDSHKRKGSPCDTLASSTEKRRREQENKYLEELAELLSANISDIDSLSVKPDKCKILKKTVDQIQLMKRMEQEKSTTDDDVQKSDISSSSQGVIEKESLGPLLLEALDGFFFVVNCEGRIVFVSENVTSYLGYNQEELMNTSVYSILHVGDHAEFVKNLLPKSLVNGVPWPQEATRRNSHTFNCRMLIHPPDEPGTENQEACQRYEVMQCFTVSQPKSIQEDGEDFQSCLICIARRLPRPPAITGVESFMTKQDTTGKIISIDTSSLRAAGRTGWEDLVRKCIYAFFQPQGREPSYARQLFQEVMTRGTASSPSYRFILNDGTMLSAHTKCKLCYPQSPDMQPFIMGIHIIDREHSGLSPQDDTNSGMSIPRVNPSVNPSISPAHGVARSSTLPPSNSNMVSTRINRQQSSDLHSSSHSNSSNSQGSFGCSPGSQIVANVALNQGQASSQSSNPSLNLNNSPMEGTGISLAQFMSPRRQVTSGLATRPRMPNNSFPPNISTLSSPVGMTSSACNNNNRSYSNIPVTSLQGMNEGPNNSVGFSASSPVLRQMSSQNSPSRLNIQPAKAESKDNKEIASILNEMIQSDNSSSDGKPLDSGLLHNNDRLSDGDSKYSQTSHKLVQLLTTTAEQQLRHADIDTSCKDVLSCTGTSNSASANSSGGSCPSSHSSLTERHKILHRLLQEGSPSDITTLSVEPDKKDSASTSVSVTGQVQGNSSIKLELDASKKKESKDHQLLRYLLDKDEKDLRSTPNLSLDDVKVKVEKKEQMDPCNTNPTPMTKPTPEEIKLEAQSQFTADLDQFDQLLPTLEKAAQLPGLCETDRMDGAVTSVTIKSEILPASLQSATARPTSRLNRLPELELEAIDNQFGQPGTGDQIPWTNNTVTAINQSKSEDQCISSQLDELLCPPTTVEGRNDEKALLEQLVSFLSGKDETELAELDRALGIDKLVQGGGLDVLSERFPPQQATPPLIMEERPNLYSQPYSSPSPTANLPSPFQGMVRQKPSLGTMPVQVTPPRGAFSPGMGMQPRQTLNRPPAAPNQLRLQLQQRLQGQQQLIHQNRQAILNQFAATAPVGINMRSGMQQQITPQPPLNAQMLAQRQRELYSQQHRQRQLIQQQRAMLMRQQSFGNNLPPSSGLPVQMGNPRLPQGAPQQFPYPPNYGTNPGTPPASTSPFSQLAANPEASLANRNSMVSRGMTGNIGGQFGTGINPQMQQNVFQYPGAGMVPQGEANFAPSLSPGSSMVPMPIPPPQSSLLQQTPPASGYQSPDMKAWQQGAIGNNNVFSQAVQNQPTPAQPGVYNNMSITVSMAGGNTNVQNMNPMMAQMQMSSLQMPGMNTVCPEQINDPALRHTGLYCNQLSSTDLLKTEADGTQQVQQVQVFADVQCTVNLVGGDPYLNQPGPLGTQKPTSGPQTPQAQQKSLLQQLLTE

[4] = repression of VP16-driven luciferase reporter – cell-based, luminescence, high throughput, counter-screen for SRC1 inhibitor project (AID 588824; in the data active means inhibition above about 25%); conditions: cell-based VP16 transactivation luciferase luminescence; at 3.6 µM; hits give high values
[5] = system: transactivating tegument protein VP16 (Human herpesvirus 1); assay: compounds suppressing VP16-driven luciferase signal – cell-based, luminescence, single concentration, counter-screen for SRC2 inhibitor project (AID 652007; in the data active means inhibition above about 36%); conditions: cell-based VP16 transactivation luciferase reporter, at 8.9 µM, hits give high values
[6] = molecular target: Nuclear receptor coactivator 2 (Homo sapiens) (UniProt Q15596); assay: inhibition of GAL4-SRC2 driven luciferase expression – cell-based, luminescence, HEK293, triplicate, confirmation (AID 652008;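 active means mean inhibition above 46.5%, the solvent-only control mean plus 3 SD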;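 further: 0% = DMSO-treated cells and 100% = Gossypol at 36 µM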); conditions: HEK293 GAL4-SRC2 luciferase reporter, at 8.9 µM, hits give high values
Nuclear receptor coactivator 2 (Homo sapiens), sequence (Q15596 whole entry, looked up, the tested form may be a part): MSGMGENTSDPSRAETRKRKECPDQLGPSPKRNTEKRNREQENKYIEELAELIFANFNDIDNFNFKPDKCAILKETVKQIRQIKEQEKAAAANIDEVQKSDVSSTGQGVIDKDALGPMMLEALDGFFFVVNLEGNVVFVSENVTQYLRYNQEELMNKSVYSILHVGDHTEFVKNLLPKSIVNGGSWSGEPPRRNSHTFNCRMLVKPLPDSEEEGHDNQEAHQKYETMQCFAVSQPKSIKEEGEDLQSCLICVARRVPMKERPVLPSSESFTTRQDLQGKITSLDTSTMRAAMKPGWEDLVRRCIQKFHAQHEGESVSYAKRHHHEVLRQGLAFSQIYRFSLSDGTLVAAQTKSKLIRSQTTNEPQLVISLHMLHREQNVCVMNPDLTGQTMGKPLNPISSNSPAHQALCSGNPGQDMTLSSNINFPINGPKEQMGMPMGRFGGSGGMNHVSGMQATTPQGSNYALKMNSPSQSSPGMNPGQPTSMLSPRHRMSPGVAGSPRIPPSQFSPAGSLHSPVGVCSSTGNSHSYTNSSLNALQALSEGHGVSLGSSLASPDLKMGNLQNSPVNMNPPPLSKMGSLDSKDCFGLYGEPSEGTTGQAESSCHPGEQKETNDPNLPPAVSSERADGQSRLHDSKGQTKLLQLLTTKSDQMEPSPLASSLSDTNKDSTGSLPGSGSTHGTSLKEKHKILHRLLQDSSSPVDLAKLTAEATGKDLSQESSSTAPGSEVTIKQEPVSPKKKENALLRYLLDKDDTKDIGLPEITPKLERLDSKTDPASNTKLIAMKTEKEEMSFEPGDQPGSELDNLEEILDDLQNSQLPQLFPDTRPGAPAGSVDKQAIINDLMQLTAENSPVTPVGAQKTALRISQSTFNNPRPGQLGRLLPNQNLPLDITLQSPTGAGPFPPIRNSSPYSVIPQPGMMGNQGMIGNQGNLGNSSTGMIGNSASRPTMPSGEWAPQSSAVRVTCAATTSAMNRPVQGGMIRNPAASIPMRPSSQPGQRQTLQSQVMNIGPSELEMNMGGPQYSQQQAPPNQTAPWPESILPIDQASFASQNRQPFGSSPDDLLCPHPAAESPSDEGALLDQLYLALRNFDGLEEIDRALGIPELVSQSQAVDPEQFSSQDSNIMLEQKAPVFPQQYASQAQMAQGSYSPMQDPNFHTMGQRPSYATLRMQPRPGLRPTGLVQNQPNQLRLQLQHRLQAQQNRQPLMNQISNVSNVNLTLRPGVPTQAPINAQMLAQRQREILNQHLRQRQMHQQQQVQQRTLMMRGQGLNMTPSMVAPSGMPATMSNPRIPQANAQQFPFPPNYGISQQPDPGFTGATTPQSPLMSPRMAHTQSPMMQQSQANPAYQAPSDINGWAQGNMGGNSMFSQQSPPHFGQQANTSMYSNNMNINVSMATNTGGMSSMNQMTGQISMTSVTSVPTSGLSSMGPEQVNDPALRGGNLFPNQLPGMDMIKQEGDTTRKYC

SMILES | inhibition [1] | inhibition [2] | inhibition [3] | inhibition [4] | inhibition [5] | inhibition [6]
Cc1ccc(S(=O)(=O)c2ccc([N+](=O)[O-])cn2)cc1 | 25.7% | -18.7% | -25.7% | -32.7% | 13% | 23.4%
CCn1c2ccccc2c2cnc(N=CN(C)C)c(C#N)c21 | 32% | 19.6% | 28.3% | 21.4% | -28.4% | -0.33%
CC(C)(C)c1ccc(Oc2ccc(N)cn2)cc1 | 39.6% | 20.4% | 2.49% | 18.6% | 69% (active) | 88.9% (active)
Cc1nc2c(-c3ccc(Cl)cc3)cnn2c(N)c1-c1ccc(F)cc1 | 38% | 24.5% | -12% | -6.2% | 2.27% | 53.7% (active)
C=Cc1ccc(CC2(C)C(=O)Nc3ccc(-c4cccnc4)cc32)cc1 (configuration not stated) | 45.2% (active) | 38% (active) | 53.8% (active) | 31.1% (active) | 2.06% | 35%
CCOc1ccc(/C=C2\SC(=S)N(CCCC(=O)NCCCN3CCOCC3)C2=O)cc1 | 29.9% | 10.6% | 22.1% | 7.63% | 59.8% (active) | 90% (active)
CC(C)(C)c1ccc(C(=O)NC(=S)Nc2nc3c(s2)CCCC3)cc1 | 20.4% | -9.66% | -33.4% | -47.4% | 0.2% | 34.8%
